# Results: the supplement of paper PMC8728848
# This excerpt belongs to a sample that is enriched for the strongest signals.
# Key:
# Experiment in all cases: glycan array binding signal (z-score within array); higher = stronger binding
# Conditions in all cases: glycan notation: IUPAC condensed, linker removed
# [1] = target: Fuc(a1-2)Gal(b1-4)GlcNAc(b1-3)Gal(b1-4)GlcNAc
# Outline: (§1)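 Glycan array binding is given as a within-array Z-score, which can be read as non-binding when negative. The arrays, 3228 of them, came from the Consortium for Functional Glycomics database and were retained only where the protein sequence was available. Z-scores were averaged across arrays of the same protein sequence at different concentrations or buffers and across linkers.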
# [2] = target: Fuc(a1-2)Gal(b1-4)GlcNAc(b1-3)Gal(b1-4)GlcNAc(b1-2)Man(a1-3)[Fuc(a1-2)Gal(b1-4)GlcNAc(b1-3)Gal(b1-4)GlcNAc(b1-2)Man(a1-6)]Man(b1-4)GlcNAc(b1-4)GlcNAc
# Outline: as §1
# [3] = target: Fuc(a1-2)Gal(b1-4)[Fuc(a1-3)]GlcNAc
# Outline: as §1
# [4] = target: Fuc(a1-2)Gal(b1-4)[Fuc(a1-3)]GlcNAc(b1-2)Man(a1-3)[Fuc(a1-2)Gal(b1-4)[Fuc(a1-3)]GlcNAc(b1-2)Man(a1-6)]Man(b1-4)GlcNAc(b1-4)[Fuc(a1-6)]GlcNAc
# Outline: as §1
# [5] = target: Fuc(a1-2)Gal(b1-4)[Fuc(a1-3)]GlcNAc(b1-2)[Fuc(a1-2)Gal(b1-4)[Fuc(a1-3)]GlcNAc(b1-4)]Man(a1-3)[Fuc(a1-2)Gal(b1-4)[Fuc(a1-3)]GlcNAc(b1-2)Man(a1-6)]Man(b1-4)GlcNAc(b1-4)GlcNAc
# Outline: as §1
# [6] = target: Fuc(a1-2)Gal(b1-4)[Fuc(a1-3)]GlcNAc(b1-3)GalNAc
# Outline: as §1
# [7] = target: Fuc(a1-2)Gal(b1-4)[Fuc(a1-3)]GlcNAc(b1-3)[Neu5Ac(a2-6)Gal(b1-4)GlcNAc(b1-6)]Gal(b1-4)Glc
# Outline: as §1
# [8] = target: Fuc(a1-2)Gal6S(b1-4)Glc6S
# Outline: as §1
# [9] = target: Fuc(a1-2)[Gal(a1-3)]Gal(b1-4)GlcNAc(b1-2)Man(a1-3)[Fuc(a1-2)[Gal(a1-3)]Gal(b1-4)GlcNAc(b1-2)Man(a1-6)]Man(b1-4)GlcNAc(b1-4)GlcNAc
# Outline: as §1
# [10] = target: Fuc(a1-2)[Gal(a1-3)]Gal(b1-4)[Fuc(a1-3)]GlcNAc(b1-3)GalNAc
# Outline: as §1
# [11] = target: Fuc(a1-2)[GalNAc(a1-3)]Gal(b1-3)GlcNAc
# Outline: as §1
# [12] = target: Fuc(a1-2)[GalNAc(a1-3)]Gal(b1-3)GlcNAc(b1-2)Man(a1-3)[Fuc(a1-2)[GalNAc(a1-3)]Gal(b1-3)GlcNAc(b1-2)Man(a1-6)]Man(b1-4)GlcNAc(b1-4)[Fuc(a1-6)]GlcNAc
# Outline: as §1
# [13] = target: Fuc(a1-2)[GalNAc(a1-3)]Gal(b1-4)GlcNAc(b1-3)Gal(b1-4)GlcNAc
# Outline: as §1
# [14] = target: Fuc(a1-2)[GalNAc(a1-3)]Gal(b1-4)[Fuc(a1-3)]GlcNAc(b1-3)GalNAc
# Outline: as §1
# [15] = target: Fuc(a1-3)[GalNAc(b1-4)]GlcNAc
# Outline: as §1
# [16] = target: Gal(a1-3)Gal(b1-3)[Fuc(a1-4)]GlcNAc(b1-2)Man(a1-3)[Gal(a1-3)Gal(b1-3)[Fuc(a1-4)]GlcNAc(b1-2)Man(a1-6)]Man(b1-4)GlcNAc(b1-4)GlcNAc
# Outline: as §1
# Gal(b1-3)Gal(b1-4)GlcNAc = target: Gal(b1-3)Gal(b1-4)GlcNAc
# Outline: as §1
# Gal(b1-3)GalNAc = target: Gal(b1-3)GalNAc
# Outline: as §1
# [17] = target: Gal(b1-3)GalNAc(a1-3)[Fuc(a1-2)]Gal(b1-4)Glc
# Outline: as §1
# [18] = target: Gal(b1-3)GalNAc(a1-3)[Fuc(a1-2)]Gal(b1-4)GlcNAc
# Outline: as §1
# Gal(b1-3)GalNAc(b1-3)Gal = target: Gal(b1-3)GalNAc(b1-3)Gal
# Outline: as §1
# [19] = target: Gal(b1-3)GalNAc(b1-3)Gal(a1-4)Gal(b1-4)Glc
# Outline: as §1
# [20] = target: Gal(b1-3)GalNAc(b1-4)Gal(b1-4)Glc
# Outline: as §1
# [21] = target: Gal(b1-3)GalNAc(b1-4)[Neu5Ac(a2-3)]Gal(b1-4)Glc
# Outline: as §1
# Gal(b1-3)GlcNAc = target: Gal(b1-3)GlcNAc
# Outline: as §1
# [22] = target: Gal(b1-3)[Fuc(a1-4)]GlcNAc
# Outline: as §1
# [23] = target: Gal(b1-3)[Neu5Ac(a2-6)]GalNAc
# Outline: as §1
# [24] = target: Gal(b1-3)[Neu5Ac(b2-6)]GalNAc
# Outline: as §1
# [25] = target: Gal(b1-4)GalNAc(b1-3)[Fuc(a1-2)]Gal(b1-4)GlcNAc
# Outline: as §1
# [26] = target: Gal(b1-4)GlcNAc(b1-2)[Gal(b1-4)GlcNAc(b1-6)]Man(a1-6)[Gal(b1-4)GlcNAc(b1-2)Man(a1-3)]Man(b1-4)GlcNAc(b1-4)[Fuc(a1-6)]GlcNAc
# Outline: as §1
# [27] = target: Gal(b1-4)GlcNAc(b1-3)Gal(b1-4)GlcNAc(b1-2)[Gal(b1-4)GlcNAc(b1-3)Gal(b1-4)GlcNAc(b1-6)]Man(a1-6)[Gal(b1-4)GlcNAc(b1-3)Gal(b1-4)GlcNAc(b1-2)Man(a1-3)]Man(b1-4)GlcNAc(b1-4)[Fuc(a1-6)]GlcNAc
# Outline: as §1
# GalNAc(b1-3)GlcNAc = target: GalNAc(b1-3)GlcNAc
# Outline: as §1
# GalNAc3S(b1-4)GlcNAc = target: GalNAc3S(b1-4)GlcNAc
# Outline: as §1
# Glc(b1-4)Glc = target: Glc(b1-4)Glc
# Outline: as §1
# [28] = target: GlcNAc(a1-3)Gal(b1-4)GlcNAc
# Outline: as §1
# [29] = target: GlcNAc(b1-2)[GlcNAc(b1-4)]Man(a1-3)[GlcNAc(b1-4)][GlcNAc(b1-2)[GlcNAc(b1-6)]Man(a1-6)]Man(b1-4)GlcNAc(b1-4)[Fuc(a1-6)]GlcNAc
# Outline: as §1
# [30] = target: GlcNAc(b1-3)Gal(b1-4)GlcNAc(b1-3)Gal(b1-4)GlcNAc(b1-2)Man(a1-3)[GlcNAc(b1-3)Gal(b1-4)GlcNAc(b1-3)Gal(b1-4)GlcNAc(b1-2)Man(a1-6)]Man(b1-4)GlcNAc(b1-4)[Fuc(a1-6)]GlcNAc
# Outline: as §1
# [31] = target: GlcNAc(b1-3)[GlcNAc(b1-6)]GalNAc
# Outline: as §1
# Kdn(a2-6)Gal(b1-4)GlcNAc = target: Kdn(a2-6)Gal(b1-4)GlcNAc
# Outline: as §1
# [32] = target: Man(a1-2)Man(a1-3)[Man(a1-6)]Man(a1-6)[Man(a1-2)Man(a1-3)]Man(b1-4)GlcNAc(b1-4)GlcNAc
# Outline: as §1
# [33] = target: Man(a1-3)[Man(a1-6)]Man(a1-6)[Man(a1-3)]Man(b1-4)GlcNAc(b1-4)GlcNAc
# Outline: as §1
# [34] = target: Neu5Ac(a2-3)Gal(b1-3)GalNAc6S
# Outline: as §1
# [35] = target: Neu5Ac(a2-3)Gal(b1-3)GlcNAc(b1-4)Gal(b1-4)Glc
# Outline: as §1
# [36] = target: Neu5Ac(a2-3)Gal(b1-3)GlcNAc(b1-6)GalNAc
# Outline: as §1
# Neu5Ac(a2-3)Gal(b1-4)Glc = target: Neu5Ac(a2-3)Gal(b1-4)Glc
# Outline: as §1
# [37] = target: Neu5Ac(a2-3)Gal(b1-4)GlcNAc(b1-2)[Neu5Ac(a2-3)Gal(b1-4)GlcNAc(b1-4)]Man(a1-3)[GlcNAc(b1-4)][Neu5Ac(a2-3)Gal(b1-4)GlcNAc(b1-4)Man(a1-6)]Man(b1-4)GlcNAc(b1-4)GlcNAc
# Outline: as §1
# [38] = target: Neu5Ac(a2-3)Gal(b1-4)GlcNAc(b1-3)Gal
# Outline: as §1
# [39] = target: Neu5Ac(a2-3)Gal(b1-4)GlcNAc(b1-3)Gal(b1-4)GlcNAc(b1-3)Gal(b1-4)GlcNAc
# Outline: as §1
# Neu5Ac(a2-3)GalNAc = target: Neu5Ac(a2-3)GalNAc
# Outline: as §1
# [40] = target: Neu5Ac(a2-6)Gal(b1-4)GlcNAc(b1-2)Man(a1-3)[Gal(b1-4)GlcNAc(b1-2)Man(a1-6)]Man(b1-4)GlcNAc(b1-4)GlcNAc
# Outline: as §1
# [41] = target: Neu5Ac(a2-6)GalNAc(b1-4)GlcNAc6S
# Outline: as §1
# [42] = target: Neu5Ac(a2-8)Neu5Ac(a2-3)[Gal(b1-3)GalNAc(b1-4)]Gal(b1-4)Glc
# Outline: as §1
# [43] = target: Neu5Ac(a2-8)Neu5Ac(a2-8)Neu5Ac
# Outline: as §1
# Neu5Gc(a2-6)GalNAc = target: Neu5Gc(a2-6)GalNAc
# Outline: as §1
binder,measurement,setting,value
"Epa3 (Candida glabrata), Q6VBI8_CANGB (protein) MGSSHHHHHHSSGLVPRGSHMNDLGFSLFEKRELSSQNPFGYPIGCSPQDVAIIPGLTMELYSYPIVSGTPPNCYDASYVDPEYPRTGYLKRKMVGKSTGVTGNLNYKYSVEKACMVKYGNLPAGYNYNEPLTVSNFTMILYGYFKAQTTGLHTFFVNADDLLYINFGAGNAFDCCKREDSKTKLGEYVAYDIWHVDSSKNKVSLFLEKDLYYPIRMFFNNIGKDSSLDLSFSVNGATDQISDFSGYLYSVPDQPDTCPAHIGYDTTCR",glycan array binding signal (z-score),[1],-0.314
same,glycan array binding signal (z-score),[2],0.01
same,glycan array binding signal (z-score),[3],-0.32
same,glycan array binding signal (z-score),[4],0.042
same,glycan array binding signal (z-score),[5],0.047
same,glycan array binding signal (z-score),[6],0.718
same,glycan array binding signal (z-score),[7],-0.262
same,glycan array binding signal (z-score),[8],0.004
same,glycan array binding signal (z-score),[9],-0.263
same,glycan array binding signal (z-score),[10],0.123
same,glycan array binding signal (z-score),[11],-0.201
same,glycan array binding signal (z-score),[12],-0.205
same,glycan array binding signal (z-score),[13],-0.246
same,glycan array binding signal (z-score),[14],2.94
same,glycan array binding signal (z-score),[15],0.843
same,glycan array binding signal (z-score),[16],-0.23
same,glycan array binding signal (z-score),Gal(b1-3)Gal(b1-4)GlcNAc,3.61
same,glycan array binding signal (z-score),Gal(b1-3)GalNAc,2.99
same,glycan array binding signal (z-score),[17],3.57
same,glycan array binding signal (z-score),[18],3.87
same,glycan array binding signal (z-score),Gal(b1-3)GalNAc(b1-3)Gal,8.62
same,glycan array binding signal (z-score),[19],3.07
same,glycan array binding signal (z-score),[20],17
same,glycan array binding signal (z-score),[21],2.86
same,glycan array binding signal (z-score),Gal(b1-3)GlcNAc,-0.202
same,glycan array binding signal (z-score),[22],-0.142
same,glycan array binding signal (z-score),[23],4.98
same,glycan array binding signal (z-score),[24],0.622
same,glycan array binding signal (z-score),[25],-0.192
same,glycan array binding signal (z-score),[26],-0.134
same,glycan array binding signal (z-score),[27],0.064
same,glycan array binding signal (z-score),GalNAc(b1-3)GlcNAc,-0.122
same,glycan array binding signal (z-score),GalNAc3S(b1-4)GlcNAc,-0.277
same,glycan array binding signal (z-score),Glc(b1-4)Glc,-0.201
same,glycan array binding signal (z-score),[28],-0.2
same,glycan array binding signal (z-score),[29],-0.314
same,glycan array binding signal (z-score),[30],0.201
same,glycan array binding signal (z-score),[31],-0.176
same,glycan array binding signal (z-score),Kdn(a2-6)Gal(b1-4)GlcNAc,-0.334
same,glycan array binding signal (z-score),[32],-0.175
same,glycan array binding signal (z-score),[33],-0.086
same,glycan array binding signal (z-score),[34],-0.264
same,glycan array binding signal (z-score),[35],0.022
same,glycan array binding signal (z-score),[36],-0.336
same,glycan array binding signal (z-score),Neu5Ac(a2-3)Gal(b1-4)Glc,-0.174
same,glycan array binding signal (z-score),[37],-0.312
same,glycan array binding signal (z-score),[38],-0.282
same,glycan array binding signal (z-score),[39],-0.435
same,glycan array binding signal (z-score),Neu5Ac(a2-3)GalNAc,-0.308
same,glycan array binding signal (z-score),[40],-0.331
same,glycan array binding signal (z-score),[41],-0.236
same,glycan array binding signal (z-score),[42],2.2
same,glycan array binding signal (z-score),[43],-0.342
same,glycan array binding signal (z-score),Neu5Gc(a2-6)GalNAc,-0.066
